TRHR ag: qHTS for Small Molecule Agonists and Allosteric Enhancers of Human TRH Receptor: Primary Screen for Agonists; activation, % at 2 µM; Thyrotropin-releasing hormone receptor (Homo sapiens), P34981; AID 493084, 2011; TRHR cells, calcium flux fluo-8, FDSS agonist mode; 0.18% of 360,000 active; note: 0% is about no effect
Target sequence (P34981 whole entry, looked up): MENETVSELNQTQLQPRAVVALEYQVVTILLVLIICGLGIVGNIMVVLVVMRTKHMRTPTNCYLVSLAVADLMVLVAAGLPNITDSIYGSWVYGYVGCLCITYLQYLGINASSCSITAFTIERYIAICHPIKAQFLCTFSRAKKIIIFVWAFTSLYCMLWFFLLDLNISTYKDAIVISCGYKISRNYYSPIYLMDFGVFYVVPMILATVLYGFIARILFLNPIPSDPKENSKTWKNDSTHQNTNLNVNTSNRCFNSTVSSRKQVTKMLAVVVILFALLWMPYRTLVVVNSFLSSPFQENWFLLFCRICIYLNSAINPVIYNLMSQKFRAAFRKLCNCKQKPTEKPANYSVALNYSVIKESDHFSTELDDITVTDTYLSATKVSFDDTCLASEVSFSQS
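TRHR-expressing cells, plated overnight in medium with 10% serum, were loaded with fluo-8 calcium dye at room temperature. After a 10 s baseline, library compound was pin-added and calcium release was recorded kinetically (ex 480/em 530) as agonist response.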
D1 ag: Allosteric Agonists of the Human D1 Dopamine Receptor: qHTS | activation, % at 2 µM | 1% of 360,000 active | HEK293 T-REx D1 cells, calcium flux, agonist mode; note: 0% is about no effect
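Tetracycline-induced HEK293 TREx D1 cells, force-coupled to calcium signalling, were dye-loaded with a no-wash calcium kit. Compound was pin-added after a 10 s baseline. Fluorescence was read kinetically at 1 cycle/s for 180 s, with calcium rises flagged as agonism.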
D1 potentiator: Potentiators of Human D1 Dopamine Receptor: qHTS; D(1A) dopamine receptor (Homo sapiens), P21728; HEK293 TREx D1 cells, calcium flux, dopamine EC20 potentiation; potentiation, % at 10 µM; 0.036% of 360,000 active; in the data active = potentiation above about 30%; note: 0% is about no effect
D1 antag: Antagonist of Human D 1 Dopamine Receptor: qHTS | HEK293 TREx D1 cells, calcium flux, dopamine EC80; stronger effect = lower value | D(1A) dopamine receptor (Homo sapiens), P21728 | 3.2% of 360,000 active | activity change, negative = inhibition, % at 10 µM; in the data active = activity change below about -30%; note: % is set by controls: 0 for no effect and ±100 for the full control effect
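Allosteric or orthosteric antagonism assessed as attenuation of the calcium response to EC80 dopamine, added 180 s after compound, in induced HEK293 Trex D1 cells loaded with no-wash calcium dye.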
TRHR PAM: qHTS for Small Molecule Agonists and Allosteric Enhancers of Human TRH Receptor: Primary Screen for Enhancers; Thyrotropin-releasing hormone receptor (Homo sapiens), P34981; TRHR cells, fluo-8 calcium fluorescence, EC20 TRH enhancement; enhancement, % at 2 µM; 0.66% of 360,000 active; AID 493056, 2011; in the data active = enhancement above about 30%; note: 0% is about no effect
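TRHR-expressing cells loaded with fluo-8 calcium dye were read kinetically (ex 480/em 530) during compound addition, then stimulated with an EC20 of TRH (10 nM final). Enhancement of the Gq-mediated intracellular calcium response was scored.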
Starred values were filed as active, the others as inactive; . = no result given. Most compounds without a hit are left out; they make up all but 4.7% or so of the library. Cut-off read from the data, not from the text of the source, unless noted: active = activation above about 30%; inactive = the rest.

SMILES | TRHR ag | D1 ag | D1 potentiator | D1 antag | TRHR PAM
CCOC(=O)c1cccc(NS(=O)(=O)c2cc3[nH]c(=O)c(=O)[nH]c3cc2C)c1 | 0 | -1 | 3 | 2 | 46*
COC(=O)CSc1nc2sc3c(c2c(=O)n1-c1ccc(OC)cc1)CCN(C)C3 | 2 | 2 | 2 | 3 | 33*
CCOc1ccc(CCNC(=O)CN2C(=O)NC3(CCCC3)C2=O)cc1OCC | 1 | 2 | -7 | -39* | -5
Cc1ccc(CNC(=O)c2ccc3c(=O)c(O)c(-c4ccc(C)cc4)[nH]c3c2)cc1 | 5 | 8 | -8 | -41* | -1
COc1ccc(Nc2oc(/C=C/c3cccc(OC)c3)nc2C#N)cc1 | -1 | 3 | -2 | 2 | 10
O=C(Nc1nc2c(F)cccc2s1)c1ccc2c(c1)OCCO2 | 1 | 3 | 2 | 6 | 9
COc1cccc(NC(=O)Cn2c(=O)n(-c3ccc(C)cc3)c(=O)c3ccccc32)c1 | 1 | 2 | 1 | -16 | -10
Cc1ccc(Cn2c(SCc3ccc(C(=O)N4CCCCC4)cc3)nc3ccncc32)cc1 | -1 | 3 | -4 | 5 | 0
Cc1cccc(C)c1NC1=NC2(CCCCC2)N=C(N)N1 | 1 | 2 | 1 | -3 | -10
O=C(/C=C/c1cccc([N+](=O)[O-])c1)N1CCN(Cc2ccc3c(c2)OCO3)CC1 | -1 | 2 | -9 | -34* | -5
COc1ccc(NC(=O)c2c(NC(=O)C(F)(F)F)sc3c2CCCCC3)cc1 | 5 | 59* | -2 | -36* | -6
CCCCN(C(=O)c1ccc2c(c1)NC(=O)CS2)c1ccccc1 | 1 | 10 | . | -36* | -3
CN1CCN(C(=O)CCN2C(=O)c3ccccc3C2=O)CC1 | 2 | 1 | 8 | 3 | 5
O=C1NN(c2ccccc2)C(=O)/C1=C\c1coc2ccc(O)cc2c1=O | 2 | 1 | -7 | -70* | 7
COC(=O)c1cc(NC(=O)c2ccc3c(c2)N(Cc2cccc(Cl)c2)C(=O)c2ccccc2S3=O)cc(C(=O)OC)c1 (stereo not drawn) | 1 | 3 | -5 | 3 | 0
CCc1ccc(CNc2nc3nc(C)c(Cc4ccccc4)c(=O)n3[nH]2)cc1 | 0 | 2 | -1 | -21 | -3
CCN1C(=O)/C(=C/C=C2\N(CC)c3cc(S(=O)(=O)N(C)C)ccc3N2c2ccccc2)SC1=S | 27 | 83* | -3 | 14 | -1
Cc1ccc(OC(=O)c2cc(C)nn2C(C)(C)C)cc1 | 0 | 1 | -5 | 7 | 36*
CCCSc1n[nH]c(NC(C)=O)n1 | 0 | 2 | -2 | -5 | 1
Cc1ccc(NCc2ccccc2OCc2ccccc2F)cc1 | -1 | 4 | -2 | 6 | 4
COc1ccc(OCCOc2ccc(N(C)S(=O)(=O)c3ccccc3)cc2)cc1 | 4 | 42* | -2 | -27 | 6
CCCCc1ccc(NS(=O)(=O)c2cc3c4c(c2)CC(=O)N4CCC3)cc1 | 0 | 7 | 0 | -4 | 8
CN(C(=O)COC(=O)c1ccccc1Nc1ccccc1)C1CCS(=O)(=O)C1 (stereo not drawn) | -1 | 0 | 7 | -17 | -3
O=c1c2cc(NC(=S)NC3CC3)ccc2nc2n1CCCCC2 | 0 | 4 | -4 | -38* | -5
O=C(N1CCOCC1)N1CCC(n2nnc3cc(F)ccc32)CC1 | 0 | 1 | 4 | 8 | 5
CCOC(=O)c1nnc2c(-c3ccc(Cl)cc3)c(C)nn2c1C | -3 | 2 | -3 | -1 | -5
CCOC(=O)c1ccc(NC2=CC(c3ccc(F)cc3)N(c3ccc(C(=O)OCC)cc3)C2=O)cc1 (stereo not drawn) | 2 | -1 | 4 | 1 | 9
CCc1nc2ccccc2n2c(-c3ccccc3)c3c(=O)n(C)c(=O)n(C)c3c12 | -2 | 1 | 0 | -6 | 6
COc1ccc(C(=O)Nc2cc(-c3nc4ccccc4s3)ccc2OC)cc1 | 2 | 2 | -2 | -4 | -5

Screens from PubChem BioAssay.
